# Experimental data: PubChem BioAssay (NCI)
# The panel holds about 83,000 compounds, 20% with a hit somewhere; the sample as a whole holds those more often.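 Assay: single dose, 48 h. Readout: percent growth (0 = no net growth; negative = cell death). Active: <10.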 Values without a mark were called inactive. Active and inactive are the calls of the source.
# Tests used:
# Test in all cases: NCI-60 one-dose screen, 48 h (100 = growth as untreated, 0 = no growth, -100 = all killed)
# Conditions in all cases: 10 µM unless noted
# NCI-H23 lung = test system: NCI-H23 lung
# NCI-H226 lung = test system: NCI-H226 lung
# NCI-H322M lung = test system: NCI-H322M lung
# HOP-62 NSCLC = test system: HOP-62 NSCLC
# NCI-H460 lung = test system: NCI-H460 lung
# A549/ATCC NSCLC = test system: A549/ATCC NSCLC
# 786-0 renal = test system: 786-0 renal
# COLO 205 colon = test system: COLO 205 colon
# DU-145 prostate = test system: DU-145 prostate
# K-562 leukemia = test system: K-562 leukemia
# MALME-3M melanoma = test system: MALME-3M melanoma
# MDA-MB-231 breast = test system: MDA-MB-231 breast
# RXF 393 renal = test system: RXF 393 renal
# SF-268 CNS = test system: SF-268 CNS
# SF-295 CNS = test system: SF-295 CNS
# SF-539 CNS = test system: SF-539 CNS
# M14 melanoma = test system: M14 melanoma
# UACC-257 melanoma = test system: UACC-257 melanoma
SMILES,growth (NCI-H23 lung),growth (NCI-H226 lung),growth (NCI-H322M lung),growth (HOP-62 NSCLC),growth (NCI-H460 lung),growth (A549/ATCC NSCLC),growth (786-0 renal),growth (COLO 205 colon),growth (DU-145 prostate),growth (K-562 leukemia),growth (MALME-3M melanoma),growth (MDA-MB-231 breast),growth (RXF 393 renal),growth (SF-268 CNS),growth (SF-295 CNS),growth (SF-539 CNS),growth (M14 melanoma),growth (UACC-257 melanoma)
C=C[C@]1(C)C=C2C(=O)[C@@]3(O)OC[C@@]4(CCCC(C)(C)C43O)C2(O)C(O)C1 (stereo partly specified),80.1%,81.4%,108%,107%,82.5%,76.4%,38.2%,9.48% (active),60.2%,17.1%,5.18% (active),98.3%,21.4%,83.8%,113%,66.2%,9.03% (active),
CN1NC(c2ccccc2)NN(C)C1=O,107%,102%,89.8%,93.6%,109%,101%,102%,105%,122%,89.3%,84.8%,108%,107%,102%,83.5%,106%,108%,
CC(CCN1CCN(CCC(C)CC(C)(C)C)C1CC(C)CC(C)(C)C)CC(C)(C)C (stereo unspecified),100%,98.7%,99.8%,93.5%,101%,96.2%,97.9%,86.2%,103%,58.2%,99.2%,105%,,91.5%,114%,91.5%,100%,107%
CCCCCCC(C(=O)OCC)(C(=O)OCC)C1CCCCCC1,107%,99.6%,96.6%,91.9%,106%,96%,115%,102%,120%,100%,108%,101%,104%,121%,105%,92.8%,106%,
CCn1cnc(C[C@H](NC(=O)[C@@H](NC(=O)Nc2cc(C(F)(F)F)cc(C(F)(F)F)c2)C(C)C)C(=O)OC)c1,-78.8% [100 µM] (active),-55.6% [100 µM] (active),-95.9% [100 µM] (active),-97.9% [100 µM] (active),-43.2% [100 µM] (active),-71.4% [100 µM] (active),-87.5% [100 µM] (active),-94.1% [100 µM] (active),-81.2% [100 µM] (active),-57.3% [100 µM] (active),-90.5% [100 µM] (active),-94.2% [100 µM] (active),-86.2% [100 µM] (active),-68.4% [100 µM] (active),,-96.3% [100 µM] (active),-93.8% [100 µM] (active),-95.1% [100 µM] (active)
CC(=O)O.[In],103%,101%,97.6%,106%,111%,99.6%,101%,112%,113%,96.7%,109%,116%,106%,103%,,110%,105%,94.3%
NCCCOc1cc(Cl)ccc1NC(=O)c1cc2ccccc2cc1OCCCN,-62.3% (active),-28.9% (active),-1.29% (active),-94.3% (active),-91% (active),-93.6% (active),-89.2% (active),-88% (active),-90% (active),0.57% (active),-4.21% (active),-65% (active),-5.16% (active),-73.6% (active),-62% (active),-88.8% (active),-88.5% (active),
N#CCc1ncc(-c2ccc(C(F)(F)F)cc2)c(NC2CCCCCC2)n1,25.7% [100 µM],55.3% [100 µM],68.1% [100 µM],71.7% [100 µM],8.28% [100 µM] (active),21.1% [100 µM],28.6% [100 µM],18.7% [100 µM],28.5% [100 µM],4.45% [100 µM] (active),25.7% [100 µM],37.4% [100 µM],36.4% [100 µM],30.5% [100 µM],,67.2% [100 µM],19% [100 µM],23.3% [100 µM]
Cn1c2ccccc2c2ccccc21,99%,103%,94.9%,90.8%,110%,108%,105%,104%,106%,89.3%,101%,108%,111%,103%,,108%,99.3%,94.8%
Cc1cc2cn3c4ccc(O)cc4nc(N)c3c2cc1C,26.8%,45.9%,7.56% (active),13.6%,-36.1% (active),8.84% (active),13.5%,-56.4% (active),4.25% (active),-14.9% (active),39.6%,27.3%,41.1%,12.9%,1.42% (active),11.4%,4.96% (active),53.1%
COC(=O)[C@H](Cc1cn(C)cn1)NC(=O)[C@@H](NC(=O)Nc1cc(C(F)(F)F)cc(C(F)(F)F)c1)C(C)(C)C,-64.7% [100 µM] (active),64.7% [100 µM],-35.3% [100 µM] (active),-84.2% [100 µM] (active),-56.3% [100 µM] (active),14.8% [100 µM],-88.2% [100 µM] (active),-74.6% [100 µM] (active),-92.3% [100 µM] (active),-12.5% [100 µM] (active),-86.9% [100 µM] (active),-89.6% [100 µM] (active),-87.4% [100 µM] (active),-90.4% [100 µM] (active),,-84.4% [100 µM] (active),-85.2% [100 µM] (active),-74.2% [100 µM] (active)
CC(Br)c1nc2ccccc2cc1C(N)=O (stereo unspecified),107%,106%,99.9%,101%,102%,97%,103%,110%,102%,90.9%,101%,118%,109%,104%,,103%,109%,119%
COC(=O)C(C(=O)OC)C(Br)C(Br)C(Br)c1ccccc1 (stereo unspecified),108%,96.5%,113%,144%,108%,96%,96.3%,71.2%,89.5%,24.8%,101%,117%,57.5%,99.2%,,98%,104%,82.7%
CC(O)CCC(C)[N+](=O)[O-] (stereo unspecified),111%,109%,98.7%,95.4%,109%,96.3%,101%,111%,111%,99.9%,106%,110%,119%,104%,,99%,106%,102%
O=C(/C=C/c1ccc(Cl)cc1)c1ccc(Cl)cc1,94.8%,100%,91.3%,102%,104%,95.5%,83.4%,113%,101%,73.9%,91.8%,118%,96%,98.3%,,104%,100%,103%
COC(=O)[C@H](Cc1cn(C)cn1)NC(=O)[C@H](Cc1c[nH]c2ccccc12)NC(=O)Nc1cc(C(F)(F)F)cc(C(F)(F)F)c1,-72.4% [100 µM] (active),-47.9% [100 µM] (active),-41.9% [100 µM] (active),-92% [100 µM] (active),-25.8% [100 µM] (active),-50.8% [100 µM] (active),-83.8% [100 µM] (active),-77.1% [100 µM] (active),-88.1% [100 µM] (active),-59.3% [100 µM] (active),-70.2% [100 µM] (active),-92.4% [100 µM] (active),-81.2% [100 µM] (active),-79.9% [100 µM] (active),,-69.1% [100 µM] (active),-83.8% [100 µM] (active),-67.6% [100 µM] (active)
O=C(Nc1ccc(-n2cc(-c3ccncc3)c(-c3ccc(Cl)c(O)c3)n2)cc1)c1ccc(Cl)c(Cl)c1,45.7%,107%,97.1%,6.9% (active),8.3% (active),43.6%,-63.5% (active),51.9%,61.8%,10.3%,43.6%,31.5%,-52.1% (active),61.1%,-50.3% (active),23.5%,-65.8% (active),58.6%
